In PubChem BioAssay (NCATS):
Inconclusive results are not listed. A number with no mark means an inactive call. Active and inactive are the calls of the source. Calls follow the shape of the dose curve; as a rule, active = well fitted inhibition curve with a large enough effect; inconclusive = small, poorly fitted or top-dose-only effect; inactive = flat fitted curve, though single readings scatter.

Assay: qHTS profiling for inhibitors of Plasmodium falciparum proliferation (AID 504749); also: nearly all actives have a fitted effect of over 60% in size;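 as to activity, negative = inhibition: 0% = DMSO vehicle and full inhibition = artemisinin control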
Conditions: P. falciparum in erythrocytes, SYBR Green DNA, 72 h; at 12.8 µM (top of the series); parasite line A
Text: NIH National Institute of Allergy and Infectious Diseases [NIAID] NIH Chemical Genomics Center [NCGC] MLPCN Grant: None Assay Provider: Xinzhuan Su, NIAID NCGC Assay Overview: Plasmodium falciparum is a virulent malarial parasite that kills 1-2 million people worldwide each year. Transmitted by mosquitoes, the sporozoite form of the parasite enters the blood stream to infect hepatocytes, where they become merozoites that infect red blood cells (erythrocytes). Within erythrocytes, merozoites begin a […] cycle of growth and division, after which the parasite is released to infect new red blood cells. Gametocytes, which form within erythrocytes as well, circulate in the bloodstream and are ingested by the mosquito, thereby completing the life cycle. To profile malarial isolates for differential chemical responses and to identify inhibitors of malarial growth, an assay that measures P. falciparum growth and replication within erythrocytes was employed. This assay uses a DNA binding fluorescent dye (SYBR Green) to detect parasite DNA following cell lysis. Because mature erythrocytes lack DNA, only Plasmodium-derived DNA is detected.
NCGC Assay Protocol Summary: The SYBR Green viability assay was adapted from a method described previously (Plouffe et al., 2008). For screening 3 ul culture medium was dispensed into 1536 well black clear bottom plates (Aurora Biotechnologies) using a Multidrop Combi (Thermo Fisher Scientific Inc.), 23 nL compounds in DMSO were added by a pin tool (Kalypsys), and 5 ul of erythrocytes infected with P. falciparum (0.3% parasitemia, 2.5% hematocrit final concentration) were added. The plates were incubated at 37 C in a humidified incubator in 5% CO2 for 72 h, and 2 ul lysis buffer (20 mM Tris HCl, 10 mM EDTA, 0.16% saponin, 1.6% triton X, 10X SYBR Green I supplied as 10,000X […] by Invitrogen) was added to each well. The plates were mixed for 25 sec with gentle shaking and incubated overnight at room temperature in the dark. The following morning, fluorescence intensity at 485(14) nm excitation and 535(25) nm emission wavelengths was measured on an EnVision (Perkin Elmer) plate reader. Plate reads were normalized relative to the control inhibitor (0.29 uM artemisinin) and vehicle (DMSO) wells present on each plate and then corrected by an algorithm using vehicle-only control plates at the beginning and end of the compound plate stack.
Potency is read from the fitted curve at half-maximal effect.

| SMILES | activity, negative = inhibition [%] |
| --- | --- |
| O=C(O)c1ccccc1-c1c2cc(Br)c(=O)cc-2oc2[c]([Hg])c(O)c(Br)cc12 | 23.4 |

Same assay, conditions: P. falciparum in erythrocytes, SYBR Green DNA, 72 h; at 12.8 µM (top of the series); parasite line B

| SMILES | activity, negative = inhibition [%] |
| --- | --- |
| O=C(O)c1ccccc1-c1c2cc(Br)c(=O)cc-2oc2[c]([Hg])c(O)c(Br)cc12 | 5.61 |

Same assay, conditions: P. falciparum in erythrocytes, SYBR Green DNA, 72 h; at 28.7 µM (top of the series); parasite line A

| SMILES | activity, negative = inhibition [%] |
| --- | --- |
| CCN(CC)CCO[C@H]1CC[C@@]2(C)C(=CC[C@@H]3[C@H]2CC[C@]2(C)C(=O)CC[C@H]32)C1 | -0.0219 |
| C[N+](C)(C)CC(=O)[O-] | 11.4 |
| CCN1C[C@]2(COC)[C@H](O)C[C@H](OC)[C@]34C1C([C@H](OC)[C@H]23)[C@]1(OC(C)=O)C2[C@@H](OC(=O)c3ccccc3)C(O)(C[C@H]24)[C@@H](OC)[C@@H]1O | -2.64 |
| CO[C@H]1[C@@H](O)CC(OC2[C@@H](O)CC(OC3[C@@H](O)C[C@H](OC4CC[C@@]5(C)C(CCC6C5CC(O)[C@]5(C)[C@H](C7=CC(=O)OC7)CCC65O)C4)O[C@@H]3C)O[C@@H]2C)O[C@@H]1C (stereo partly specified) | -4.67 |

Same assay, conditions: P. falciparum in erythrocytes, SYBR Green DNA, 72 h; at 28.7 µM (top of the series); parasite line B

| SMILES | activity, negative = inhibition [%] |
| --- | --- |
| CCN(CC)CCO[C@H]1CC[C@@]2(C)C(=CC[C@@H]3[C@H]2CC[C@]2(C)C(=O)CC[C@H]32)C1 | 10.7 |
| C[N+](C)(C)CC(=O)[O-] | 8.81 |
| CCN1C[C@]2(COC)[C@H](O)C[C@H](OC)[C@]34C1C([C@H](OC)[C@H]23)[C@]1(OC(C)=O)C2[C@@H](OC(=O)c3ccccc3)C(O)(C[C@H]24)[C@@H](OC)[C@@H]1O | -26.7 |
| CO[C@H]1[C@@H](O)CC(OC2[C@@H](O)CC(OC3[C@@H](O)C[C@H](OC4CC[C@@]5(C)C(CCC6C5CC(O)[C@]5(C)[C@H](C7=CC(=O)OC7)CCC65O)C4)O[C@@H]3C)O[C@@H]2C)O[C@@H]1C (stereo partly specified) | 10.4 |

Same assay, conditions: P. falciparum in erythrocytes, SYBR Green DNA, 72 h; parasite line A

| SMILES | Potency |
| --- | --- |
| Oc1cc[c]([Hg][Cl])cc1 | 7.94 µM (active) |
| CC(C)[C@@]1(NC(=O)[C@H]2CC3c4cccc5[nH]cc(c45)C[C@H]3N(C)C2)O[C@@]2(O)C3CCCN3C(=O)[C@@H](Cc3ccccc3)N2C1=O (stereo partly specified) | 6.31 µM (active) |
| CCCCCCCCCC[N+](C)(C)CCCCCCCCCC | 5.01 µM (active) |

Same assay, conditions: P. falciparum in erythrocytes, SYBR Green DNA, 72 h; parasite line B

| SMILES | Potency |
| --- | --- |
| Oc1cc[c]([Hg][Cl])cc1 | 10 µM (active) |
| CC(C)[C@@]1(NC(=O)[C@H]2CC3c4cccc5[nH]cc(c45)C[C@H]3N(C)C2)O[C@@]2(O)C3CCCN3C(=O)[C@@H](Cc3ccccc3)N2C1=O (stereo partly specified) | 5.01 µM (active) |
| CCCCCCCCCC[N+](C)(C)CCCCCCCCCC | 6.31 µM (active) |
